Compounds without any hit were thinned out: in the full panel of roughly 83,000, 20% have a hit.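 Assay: single dose, 48 h. Readout: percent growth (0 = no net growth; negative = cell death). Active: <10.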 The source made the active and inactive calls.
System: CAKI-1 renal
Assay: NCI-60 one-dose screen, 48 h (100 = growth as untreated, 0 = no growth, -100 = all killed)
Conditions: 10 µM

Question: With `CN1CCN(c2ccc(Nc3nc(N4CCN(S(=O)(=O)c5ccc(F)cc5)CC4)c4sccc4n3)cc2)CC1` as the compound, how does the growth read?
Answer: Its growth is -96.3% (active).

Question: With `O=C(Cn1cc(CSc2nnc3oc4ccccc4n23)nn1)Nc1ccc(Br)cc1` as the compound, how does the growth read?
Answer: Its growth is 71.2% (inactive).

Question: Which growth does the source give for `CC1(C)CC[C@]2(C(=O)NCCCNCCCCNCCCN)CC[C@]3(C)C(=CC[C@@H]4[C@@]5(C)Cc6c([nH]c7ccccc67)C(C)(C)[C@@H]5CC[C@]43C)[C@H]2C1` here?
Answer: The growth was 78% (inactive).

Question: `COc1ccc(CCN2C(=O)/C(=C/c3csc(C#N)n3)SC2=S)cc1` was tested. Which growth did it give?
Answer: The growth was -0.602% (active).

Question: `CC(=O)Nc1nc(-c2ccc(N3CCN(C)CC3)c(NS(=O)(=O)c3ccc(C(F)(F)F)cc3)c2)cs1` was tested. Which growth did it give?
Answer: Its growth is 13.5% (inactive).

Question: How did the growth turn out when `O=C(NO)c1ccc(Cn2ccc3c(Nc4ccccc4)ncnc32)cc1` was run?
Answer: The growth was 10.7% (inactive).

Question: How did the growth turn out when `CC(=O)Nc1nc(-c2ccc(N3CCN(C)CC3)c(NS(=O)(=O)c3cccc4c(N(C)C)cccc34)c2)cs1` was run?
Answer: The growth was 66.5% (inactive).

Question: Which growth does the source give for `CCCCCCCCCCCCCCCCCCCC(=O)NCCc1c[nH]c2ccc(OC(=O)CCCC(=O)OCCOOCCOOCCOOCCOOCCOOCCOOCCOOCCOOCCOOCCOOCCOOCCOC)cc12` here?
Answer: Its growth is 73.7% (inactive).

Question: Which growth does the source give for `COC[C@@H](CC(C)C)N=C1NC(=O)/C(=C/c2ccc3ncsc3c2)N1` here?
Answer: Its growth is 4.39% (active).

Question: For `O=C(NC(=S)N1CCN(c2ncnc3c2cnn3-c2ccccc2)CC1)c1ccc(Cl)cc1`, which growth is on record?
Answer: Its growth is 27.7% (inactive).

System: A498 renal
Assay: as above
Conditions: 10 µM

Question: `CN1CCN(c2ccc(Nc3nc(NCCCNC(=O)c4ccc(F)cc4)c4sccc4n3)cc2)CC1` was tested. Which growth did it give?
Answer: Its growth is 129% (inactive).

Question: For `O=C(CS(=O)(=O)c1oc(-c2ccc(Cl)cc2)nc1S(=O)(=O)c1ccc(Cl)cc1)N1CCOCC1`, which growth is on record?
Answer: Its growth is 134% (inactive).

Question: For `COc1ccc(C(=O)NC(=S)N2CCN(c3ncnc4c3cnn4-c3ccccc3)CC2)cc1`, which growth is on record?
Answer: The growth was 115% (inactive).

Question: How did the growth turn out when `O=C(O)CCCCCCCCCCN1C(=O)/C(=C/c2cnc(-c3ccc(Cl)cc3)s2)SC1=S` was run?
Answer: The growth was 83.2% (inactive).

Question: Which growth does the source give for `COc1cccc(C(N)=Nc2ccc(OCCCCCCn3cncn3)cc2)c1` here?
Answer: Its growth is 113% (inactive).

Question: `CN(C)c1cccc2c(S(=O)(=O)Nc3cccc(-c4csc(NC(=O)CCCCCN5CCN(c6cc7c(cc6F)C(=O)N(C6CCC(=O)NC6=O)C7=O)CC5)n4)c3)cccc12` (stereo not given) was tested. Which growth did it give?
Answer: The growth was 95.7% (inactive).

Question: `Cc1ccc(C(C)C)cc1NC(=O)c1ccccc1O` was tested. Which growth did it give?
Answer: The growth was 67.8% (inactive).

Question: `NC(=Nc1ccc(OCCCCCCCCn2ccnn2)cc1)c1ccccc1` was tested. Which growth did it give?
Answer: The growth was 98.1% (inactive).

Question: For `O=c1[nH][nH]c(Nc2ccccc2)c1N=Nc1ccc(F)cc1`, which growth is on record?
Answer: The growth was 110% (inactive).

Question: For `COc1ccc2[nH]c(O)c(N=NC(=O)c3cc(-c4ccc(C)cc4)nc4ccccc34)c2c1`, which growth is on record?
Answer: The growth was 126% (inactive).

Question: For `CN1C(=O)/C(=C/c2nccs2)SC1=S`, which growth is on record?
Answer: The growth was 109% (inactive).

Question: With `CNC(=O)c1cc(-c2ccc(NC(=O)Nc3ccc(C)cc3)cc2)nc2cccnc12` as the compound, how does the growth read?
Answer: Its growth is 95.4% (inactive).

Question: How did the growth turn out when `CC(=O)NNc1ccc2nnc(-c3ccc(Br)cc3)n2n1` was run?
Answer: Its growth is 83.4% (inactive).

Question: How did the growth turn out when `O=c1oc2ccc(-c3ccc(F)cc3F)cc2c(=O)n1-c1ccc(F)c(Cl)c1` was run?
Answer: The growth was -20.8% (active).

Question: For `CCN1CCN(c2ccc(NC(=O)Nc3ccc(-c4cc(C(=O)NC(C)C)c5ncccc5n4)cc3)cc2C(F)(F)F)CC1`, which growth is on record?
Answer: The growth was -99.1% (active).

Question: How did the growth turn out when `COC(=O)C(Cc1ccc(O)c(O)c1)NC(=O)C(CSC/C=C(\C)CCCC(C)CCCC(C)CCCC(C)C)NC(C)=O` (stereo not given) was run?
Answer: The growth was 102% (inactive).

Question: Which growth does the source give for `CN1CCN(c2ccc(Nc3nc(NCCCNC(=O)c4ccc(Cl)cc4)c4sccc4n3)cc2)CC1` here?
Answer: The growth was 136% (inactive).

Question: `CCCCCCCCCCCCCCCCCCCC(=O)NCCc1c[nH]c2ccc(O)cc12` was tested. Which growth did it give?
Answer: The growth was 118% (inactive).

Question: Which growth does the source give for `CCCCCc1ccc(S(=O)(=O)N(C(C)=O)c2cc(-c3csc(N(C)C(C)=O)n3)ccc2N2CCN(C)CC2)cc1` here?
Answer: Its growth is 123% (inactive).

Question: How did the growth turn out when `COc1ccc2[nH]c(O)c(N=NC(=O)COc3ccc(NC(=O)Nc4ccc(Cl)cc4)cc3)c2c1` was run?
Answer: Its growth is 135% (inactive).

Question: For `CCCCCCCCCCCCCCCCCCCC(=O)NCCc1c[nH]c2ccc(OC(=O)NOCCOCCOCCOCCOCCOCCOCCOCCOCCOCCOCCOCCOCCOCCOCCOCCOCCOCCOCCOCCOCCOCCOC)cc12`, which growth is on record?
Answer: Its growth is 63.1% (inactive).

Question: `CC1(C)CC[C@]2(C(=O)N3CCOCC3)CC[C@]3(C)C(=CC[C@@H]4[C@@]5(C)CC[C@H](NCO)C(C)(C)[C@@H]5CC[C@]43C)[C@H]2C1` was tested. Which growth did it give?
Answer: The growth was -91.5% (active).

Question: For `CCC(C)S(=O)(=O)c1oc(-c2ccc(C)cc2)nc1S(=O)(=O)c1ccccc1` (stereo not given), which growth is on record?
Answer: Its growth is 109% (inactive).

Question: Which growth does the source give for `CCCCCc1ccc(S(=O)(=O)Nc2cc(-c3csc(N(C)C(C)=O)n3)ccc2N2CCN(C)CC2)cc1` here?
Answer: Its growth is 104% (inactive).

Question: How did the growth turn out when `C/C(=C\CC/C=C(\C)CC/C=C(\C)CC[C@@H](O)C(C)(C)O)CC/C=C(\C)CC[C@@H](O)C(C)(C)O` was run?
Answer: Its growth is 73.6% (inactive).

Question: Which growth does the source give for `CC(C)C(=O)Nc1ccc(C(=O)NC(=S)Nc2ccc(C(=O)O)cc2)cc1` here?
Answer: Its growth is 122% (inactive).

Question: Which growth does the source give for `CN1CCN(c2ccc(Nc3nc(N4CCN(S(=O)(=O)c5ccc(F)cc5)CC4)c4sccc4n3)cc2)CC1` here?
Answer: The growth was -94.3% (active).

Question: `O=C(Cn1cc(CSc2nnc3oc4ccccc4n23)nn1)Nc1ccc(Br)cc1` was tested. Which growth did it give?
Answer: The growth was 119% (inactive).

Question: With `CC1(C)CC[C@]2(C(=O)NCCCNCCCCNCCCN)CC[C@]3(C)C(=CC[C@@H]4[C@@]5(C)Cc6c([nH]c7ccccc67)C(C)(C)[C@@H]5CC[C@]43C)[C@H]2C1` as the compound, how does the growth read?
Answer: Its growth is 147% (inactive).

Question: Which growth does the source give for `COc1ccc(CCN2C(=O)/C(=C/c3csc(C#N)n3)SC2=S)cc1` here?
Answer: The growth was 61.4% (inactive).

Question: For `CC(=O)Nc1nc(-c2ccc(N3CCN(C)CC3)c(NS(=O)(=O)c3ccc(C(F)(F)F)cc3)c2)cs1`, which growth is on record?
Answer: The growth was 52.3% (inactive).

Question: How did the growth turn out when `CC(=O)Nc1nc(-c2ccc(N3CCN(C)CC3)c(NS(=O)(=O)c3cccc4c(N(C)C)cccc34)c2)cs1` was run?
Answer: Its growth is 117% (inactive).

Question: `CCCCCCCCCCCCCCCCCCCC(=O)NCCc1c[nH]c2ccc(OC(=O)CCCC(=O)OCCOOCCOOCCOOCCOOCCOOCCOOCCOOCCOOCCOOCCOOCCOOCCOC)cc12` was tested. Which growth did it give?
Answer: The growth was 116% (inactive).

Question: With `COC[C@@H](CC(C)C)N=C1NC(=O)/C(=C/c2ccc3ncsc3c2)N1` as the compound, how does the growth read?
Answer: The growth was -7.78% (active).

Question: How did the growth turn out when `O=C(NC(=S)N1CCN(c2ncnc3c2cnn3-c2ccccc2)CC1)c1ccc(Cl)cc1` was run?
Answer: The growth was 68.4% (inactive).

Source: PubChem BioAssay (NCI)
